# Publication PMC11062922 (Nature Chemical Biology, 2023)
# Like-named read-outs stand apart in the source and are kept apart here.
# Assays:
# [1] = test system: ABL1; parameters: species or system human, MV4-11 + K-562 + COLO205 + SK-N-BE2 + OVCAR-8; settings: read-out: apparent Kd, n = 1
# [2] = test system: BCR; parameters: species or system human, MV4-11 + K-562 + COLO205 + SK-N-BE2 + OVCAR-8; settings: read-out: apparent Kd, n = 1
# [3] = test system: CSNK2A1;CSNK2A3; parameters: species or system human, MV4-11 + K-562 + COLO205 + SK-N-BE2 + OVCAR-8; settings: read-out: apparent Kd; compound concentrations:100 nM and 1000 nM (sheet 'Samples'); n = 1
# [4] = test system: CSNK2A2; parameters: species or system human, MV4-11 + K-562 + COLO205 + SK-N-BE2 + OVCAR-8; settings: read-out: apparent Kd, n = 1
# [5] = test system: ABL2; parameters: species or system human, MV4-11 + K-562 + COLO205 + SK-N-BE2 + OVCAR-8; settings: read-out: apparent Kd, n = 1
# [6] = test system: CLK1; parameters: species or system human, MV4-11 + K-562 + COLO205 + SK-N-BE2 + OVCAR-8; settings: read-out: apparent Kd; compound concentrations:100 nM and 1000 nM (sheet 'Samples'); n = 1
# [7] = test system: CLK4; parameters: species or system human, MV4-11 + K-562 + COLO205 + SK-N-BE2 + OVCAR-8; settings: read-out: apparent Kd; compound concentrations:100 nM and 1000 nM (sheet 'Samples'); n = 1
# [8] = test system: RIPK2; parameters: species or system human, MV4-11 + K-562 + COLO205 + SK-N-BE2 + OVCAR-8; settings: read-out: apparent Kd, n = 1
# [9] = molecular target: Q6ZSR9 (human, UniProt Q6ZSR9); parameters: species or system MV4-11 + K-562 + COLO205 + SK-N-BE2 + OVCAR-8; settings: read-out: apparent Kd, compound concentrations: 100 nM and 1000 nM (sheet 'Samples'), n = 1
# [10] = test system: RET; parameters: species or system human, MV4-11 + K-562 + COLO205 + SK-N-BE2 + OVCAR-8; settings: read-out: apparent Kd, compound concentrations: 100 nM and 1000 nM (sheet 'Samples'), n = 1
# [11] = test system: TNK1; parameters: species or system human, MV4-11 + K-562 + COLO205 + SK-N-BE2 + OVCAR-8; settings: read-out: apparent Kd; compound concentrations: 100 nM and 1000 nM (sheet 'Samples'), CATDS: 0.12102048296208601; n = 1
# [12] = test system: HCK; parameters: species or system human, MV4-11 + K-562 + COLO205 + SK-N-BE2 + OVCAR-8; settings: read-out: apparent Kd, n = 1
# [13] = test system: ACOX1; parameters: species or system human, MV4-11 + K-562 + COLO205 + SK-N-BE2 + OVCAR-8; settings: read-out: apparent Kd, n = 1
# [14] = test system: GAK; parameters: species or system human, MV4-11 + K-562 + COLO205 + SK-N-BE2 + OVCAR-8; settings: read-out: apparent Kd, compound concentrations: 100 nM and 1000 nM (sheet 'Samples'), n = 1
# [15] = test system: RIPK3; parameters: species or system human, MV4-11 + K-562 + COLO205 + SK-N-BE2 + OVCAR-8; settings: read-out: apparent Kd, compound concentrations: 100 nM and 1000 nM (sheet 'Samples'), n = 1
# [16] = test system: YES1; parameters: species or system human, MV4-11 + K-562 + COLO205 + SK-N-BE2 + OVCAR-8; settings: read-out: apparent Kd; compound concentrations: 100 nM and 1000 nM (sheet 'Samples'), CATDS: 0.19959075009265401; n = 1
# [17] = compound concentrations:100 nM and 1000 nM (sheet 'Samples')
# Sequence of Q6ZSR9 (Q6ZSR9 whole entry, looked up): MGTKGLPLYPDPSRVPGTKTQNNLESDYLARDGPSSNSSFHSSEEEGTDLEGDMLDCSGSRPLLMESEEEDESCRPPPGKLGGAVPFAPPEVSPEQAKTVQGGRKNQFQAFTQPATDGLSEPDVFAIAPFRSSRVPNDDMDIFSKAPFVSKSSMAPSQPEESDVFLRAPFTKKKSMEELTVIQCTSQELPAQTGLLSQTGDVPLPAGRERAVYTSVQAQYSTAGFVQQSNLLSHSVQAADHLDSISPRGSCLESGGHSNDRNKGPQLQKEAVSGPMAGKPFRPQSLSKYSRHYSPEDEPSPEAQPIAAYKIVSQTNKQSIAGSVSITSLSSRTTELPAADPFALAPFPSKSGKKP
smiles,measurement,setting,value
COc1cccc(-c2c[nH]c3c(N/N=C/c4ccncc4)ncnc23)c1 [GW814408X],potency estimated from few doses,[1]; [17],1980 nM
same,potency estimated from few doses,[2]; [17],1150 nM
same,potency estimated from few doses,[3],920 nM
same,potency estimated from few doses,[4]; [17],237 nM
CC(=O)c1c(-c2ccncc2)[nH]c(-c2ccncc2)c1C [GW493036X],potency estimated from few doses,[5]; [17],482 nM
same,potency estimated from few doses,[2]; [17],277 nM
same,potency estimated from few doses,[6],10.9 nM
same,potency estimated from few doses,[7],1.62 nM
same,potency estimated from few doses,[8]; [17],1000 nM
CN1CCN(Cc2ccc(NC(=O)Nc3ccc(N(C)c4ccnc(Nc5ccc(CS(C)(=O)=O)cc5)n4)cc3)cc2)CC1.Cl [GW827654A],potency estimated from few doses,"[1]; compound concentrations: 100 nM and 1000 nM (sheet 'Samples'), CATDS: 3.4576588551286799E-2",1820 nM
same,potency estimated from few doses,"[5]; compound concentrations: 100 nM and 1000 nM (sheet 'Samples'), CATDS: 5.6323659121428699E-2",400 nM
same,potency estimated from few doses,"[2]; compound concentrations: 100 nM and 1000 nM (sheet 'Samples'), CATDS: 3.6645994259317798E-2",1440 nM
same,potency estimated from few doses,[9]; CATDS: 3.5510221653806698E-2,1630 nM
same,potency estimated from few doses,[10]; CATDS: 0.30394920877794601,22.8 nM
same,potency estimated from few doses,[11],87.9 nM
Clc1ccc(-c2nn3ncccc3c2-c2ccnc(Nc3ccccc3)n2)cc1 [GW829055X],potency estimated from few doses,"[12]; compound concentrations: 100 nM and 1000 nM (sheet 'Samples'), CATDS: 3.5992477058575501E-2",1500 nM
Cl.Oc1ccc2ncnc(Nc3ccc(OCc4ccccc4)cc3)c2c1 [GI262866A],potency estimated from few doses,[13]; [17],830 nM
same,potency estimated from few doses,[8]; [17],923 nM
COc1cc2ncn(-c3cc(OCc4sccc4Cl)c(C(N)=O)s3)c2cc1OC [GSK448459A],potency estimated from few doses,[13]; [17],1270 nM
O=C1Nc2ccc(F)cc2/C1=C/c1ccc[nH]1 [RO0272148-000],potency estimated from few doses,"[13]; compound concentrations: 100 nM and 1000 nM (sheet 'Samples'), CATDS: 0.35170736518262402",1160 nM
CCCN1CCC(Oc2cc(Nc3nc(Nc4cccc(F)c4C(N)=O)c4cc[nH]c4n3)c(OC)cc2Cl)CC1 [GSK1713088A],potency estimated from few doses,"[13]; compound concentrations: 100 nM and 1000 nM (sheet 'Samples'), CATDS: 0.172971631917821",2220 nM
Cc1ccc(NC(=O)c2ccc(Cl)cc2)cc1-c1ccc(C(=O)Nc2ccncc2)cc1 [GSK1398467A],potency estimated from few doses,"[13]; compound concentrations: 100 nM and 1000 nM (sheet 'Samples'), CATDS: 0.25978974702241497",761 nM
Cn1cc(C2=C(c3cccc([N+](=O)[O-])c3)C(=O)NC2=O)c2ccccc21 [RO0317474-000],potency estimated from few doses,"[13]; compound concentrations: 100 nM and 1000 nM (sheet 'Samples'), CATDS: 0.177541909552099",937 nM
COc1cc(N2CCN(C(C)C)CC2)ccc1Nc1nc(Nc2cccc(F)c2C(=O)O)c2cc[nH]c2n1 [GSK1819799A],potency estimated from few doses,[14]; CATDS: 9.1160563566663896E-2,352 nM
COc1ccccc1C(=O)c1cnc(NC2CCN(S(C)(=O)=O)CC2)nc1N [RO4514610-000],potency estimated from few doses,[13]; [17],2190 nM
Cn1cc(C2=C(c3cn(CCCN/C(N)=N/[N+](=O)[O-])c4ccccc34)C(=O)NC2=O)c2ccccc21 [RO0318161-000],potency estimated from few doses,"[13]; compound concentrations: 100 nM and 1000 nM (sheet 'Samples'), CATDS: 0.32839321732103",1100 nM
NC(=O)c1cccnc1COc1cc(-c2ccc(N3CCOCC3)nc2)cc2ncccc12 [BI01125081],potency estimated from few doses,[12]; [17],1350 nM
CC(=O)Nc1ccc2c(C3=C(c4cn(C)c5ccccc45)C(=O)NC3=O)cn(C)c2c1 [RO0317596-000],potency estimated from few doses,"[13]; compound concentrations: 100 nM and 1000 nM (sheet 'Samples'), CATDS: 0.20475693554228799",453 nM
COc1ccc(C2=NC(c3ccc(Cl)cc3F)C(C(=O)Nc3ccc4[nH]ncc4c3)=C(C)N2)cn1.O=C(O)C(F)(F)F (stereo not drawn) [GSK534913A],potency estimated from few doses,[13]; [17],1050 nM
COc1cc(F)c(F)c(F)c1C(=O)c1cnc(NC2CCN(S(C)(=O)=O)CC2)nc1N [RO4600703-000],potency estimated from few doses,[13]; [17],1010 nM
same,potency estimated from few doses,[6],729 nM
COc1ccc(C2=C(Nc3cccc(O)c3)C(=O)NC2=O)cc1 [SB-390766],potency estimated from few doses,[13]; [17],861 nM
Cc1ccc(C(=O)NC2CC2)cc1-c1ccc2[nH]ncc2c1 [GW820759X],potency estimated from few doses,"[13]; compound concentrations: 100 nM and 1000 nM (sheet 'Samples'), CATDS: 0.303559006930335",1410 nM
COc1ccc(C2=C(c3cn(C)c4ccccc34)C(=O)NC2=O)cc1OC [RO3206363-000],potency estimated from few doses,"[13]; compound concentrations: 100 nM and 1000 nM (sheet 'Samples'), CATDS: 3.3243349000795501E-2",1570 nM
same,potency estimated from few doses,"[4]; compound concentrations: 100 nM and 1000 nM (sheet 'Samples'), CATDS: 3.3167701686651403E-2",1580 nM
same,potency estimated from few doses,"[12]; compound concentrations: 100 nM and 1000 nM (sheet 'Samples'), CATDS: 3.6036002051639801E-2",1170 nM
same,potency estimated from few doses,[9]; CATDS: 3.9115403920336002E-2,898 nM
COc1ccc(S(=O)(=O)NC2CCN(c3cc(C)nc(Nc4cccc(C#N)c4)n3)CC2)cc1.O=C(O)C(F)(F)F [GSK1653539A],potency estimated from few doses,"[13]; compound concentrations: 100 nM and 1000 nM (sheet 'Samples'), CATDS: 0.290276615306997",1770 nM
Cn1cc(C2=C(c3ccccc3[N+](=O)[O-])C(=O)NC2=O)c2ccccc21 [RO0317753-000],potency estimated from few doses,"[13]; compound concentrations: 100 nM and 1000 nM (sheet 'Samples'), CATDS: 8.6924247533373397E-2",891 nM
Cl.Fc1cccc(COc2ccc(Nc3ncnc4cc(-c5ccc[nH]5)sc34)cc2Cl)c1 [GW693881A],potency estimated from few doses,"[13]; compound concentrations: 100 nM and 1000 nM (sheet 'Samples'), CATDS: 0.17026663208719101",1170 nM
CCS(=O)(=O)c1ccc(OC)c(Nc2ncc(-c3cccc(F)c3)o2)c1 [GW621970X_KCGS],potency estimated from few doses,[4]; [17],2010 nM
Cc1[nH]nc2c1N=C(c1ccccc1Cl)c1cc([N+](=O)[O-])ccc1N2 [RO0274406-000],potency estimated from few doses,"[13]; compound concentrations: 100 nM and 1000 nM (sheet 'Samples'), CATDS: 6.8791722684654694E-2",1400 nM
Cn1cc(C2=C(c3cn(CCCCCO)c4ccccc34)C(=O)NC2=O)c2ccccc21 [RO0318053-000],potency estimated from few doses,"[13]; compound concentrations: 100 nM and 1000 nM (sheet 'Samples'), CATDS: 0.35843240047959801",34.1 nM
COc1cccc(C2=C(c3cn(C)c4c(C)cccc34)C(=O)NC2=O)c1 [RO3301012-000],potency estimated from few doses,"[13]; compound concentrations: 100 nM and 1000 nM (sheet 'Samples'), CATDS: 0.48882093351054501",97.9 nM
same,potency estimated from few doses,"[8]; compound concentrations: 100 nM and 1000 nM (sheet 'Samples'), CATDS: 0.14252909212912099",770 nM
CCCCCNC(=O)[C@@H]1CCCN2C(=O)CC[C@H](NC(=O)[C@H](Cc3ccc(OP(=O)(O)O)cc3)NC(C)=O)C(=O)N12 [RO0324694-000],potency estimated from few doses,[13]; [17],1640 nM
COc1ccc(-c2nn3ncccc3c2-c2ccnc(Nc3ccc4c(c3)OCCO4)n2)cc1 [GW827106X],potency estimated from few doses,"[13]; compound concentrations: 100 nM and 1000 nM (sheet 'Samples'), CATDS: 4.5987124512604401E-2",1840 nM
same,potency estimated from few doses,[14]; CATDS: 6.3505143893273594E-2,888 nM
Cc1ccc(CC(=O)N2CCc3cc(-c4cn(C)c5ncnc(N)c45)ccc32)cc1 [GSK2634758A],potency estimated from few doses,"[13]; compound concentrations: 100 nM and 1000 nM (sheet 'Samples'), CATDS: 0.17317335895949701",1310 nM
Cc1ccc(NC(=O)Nc2ccccc2)cc1-c1ccc(C(=O)Nc2ccncc2)cc1 [GSK1398471A],potency estimated from few doses,"[12]; compound concentrations: 100 nM and 1000 nM (sheet 'Samples'), CATDS: 0.185556916463613",507 nM
same,potency estimated from few doses,"[8]; compound concentrations: 100 nM and 1000 nM (sheet 'Samples'), CATDS: 0.252300510926462",310 nM
same,potency estimated from few doses,[15]; CATDS: 0.107109560808048,1620 nM
same,potency estimated from few doses,[16],448 nM
NC(=O)c1sc(-n2cnc3ccc(C(F)(F)F)cc32)cc1OCc1ccccc1Br [GW853606X],potency estimated from few doses,[13]; [17],2200 nM
Cl.c1ccc(-c2ccc3c(Nc4ccc5[nH]ncc5c4)ccnc3c2)nc1 [GW440137A],potency estimated from few doses,[10]; CATDS: 0.12802615197662401,525 nM
same,potency estimated from few doses,"[8]; compound concentrations: 100 nM and 1000 nM (sheet 'Samples'), CATDS: 0.29852587031983902",58.9 nM
same,potency estimated from few doses,[15]; CATDS: 9.0295884260328696E-2,1600 nM
